Measured values reported in PubChem BioAssay AID567 (The Scripps Research Institute Molecular Screening Center, 2006).
Hit rate of the full screen: of about 65,000 compounds, about 370 (0.57%) were called active.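 The calls were made as follows: active = activation above the screen-wide mean activation plus 3 SD (cut at about 19% in these data); inactive = the rest.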 The list comes from a sample in which actives are over-represented; it also holds similar structures and randomly drawn compounds.

What follows are molecules tested against 5-hydroxytryptamine receptor 1A (Homo sapiens) (UniProt P08908) (assay: human 5-HT1a receptor agonists, primary screen, cell-based, CHO, Ga15 NFAT-bla reporter (AID 567;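 also: 0% = DMSO wells and 100% = 5-CT at EC100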)). Conditions: CHO 5-HT1a Ga15 NFAT-bla reporter, FRET ratio; at 10 µM; active compounds read high; 0% basal, 100% maximal reference agonist.
Sequence of 5-hydroxytryptamine receptor 1A (Homo sapiens) (P08908 whole entry, looked up): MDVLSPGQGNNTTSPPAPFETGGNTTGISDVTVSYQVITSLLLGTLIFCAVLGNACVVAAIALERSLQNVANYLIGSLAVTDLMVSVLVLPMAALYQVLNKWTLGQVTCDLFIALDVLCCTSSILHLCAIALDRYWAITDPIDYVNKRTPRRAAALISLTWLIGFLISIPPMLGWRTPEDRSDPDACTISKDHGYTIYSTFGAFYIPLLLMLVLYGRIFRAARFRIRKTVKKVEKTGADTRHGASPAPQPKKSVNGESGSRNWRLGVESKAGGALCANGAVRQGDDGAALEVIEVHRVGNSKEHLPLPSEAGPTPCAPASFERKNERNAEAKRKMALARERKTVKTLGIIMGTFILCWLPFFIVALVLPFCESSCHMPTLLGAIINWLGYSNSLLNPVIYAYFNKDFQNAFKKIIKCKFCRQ

| Compound | activation |
| --- | --- |
| Cc1ccc(C(=O)CS(C)(=O)=O)cc1 | -5.39% (inactive) |
| C=C(Br)Cn1c(CCCC)nc2ccccc21 | 0.52% (inactive) |
| CCOC(=O)c1cc2cc(-c3c(C(=O)OCC)oc4cc(O)cc(O)c4c3=O)ccc2o1 | 20.4% (active) |
| C=CCn1c(N)c(C(=O)OCC(C)C)c2nc3ccccc3nc21 | 0.61% (inactive) |
| COc1ccccc1CNC(=O)CCCn1c(=O)c2ccccc2n(CC(=O)NC2CCCC2)c1=O | -2.51% (inactive) |
| Cc1ccc(C(C)C)c(OCc2nnc(SCC(=O)Nc3nccs3)n2C)c1 | -0.25% (inactive) |
| Cc1cc(N2C(=O)c3ccc(C(=O)NCc4ccccc4)cc3C2=O)no1 | -3.09% (inactive) |
| COC(=O)c1ccc(C2NC(=O)NC(C)=C2C(=O)N(C)C)cc1 (stereo unspecified) | -3.69% (inactive) |
| CC1(C)NC(=O)N(CCOc2cccc(Oc3ccccc3)c2)C1=O | -2.31% (inactive) |
| O=C(CCn1c(=O)[nH]c2ccccc2c1=O)NCCCN1CCN(c2cccc(Cl)c2)CC1 | 21.7% (active) |
| CCC(=O)Nc1ccccc1C(=O)N1CCN(Cc2ccccc2)CC1 | -6.46% (inactive) |
| CCC(C(=O)N1CCOCC1)n1c(C(=O)OC)cc2occc21 (stereo unspecified) | -0.28% (inactive) |
| COc1ccc(NC(C)=O)cc1NC(=O)CN1CCN(c2ccccn2)CC1 | -1.16% (inactive) |
| Cc1ccc(NC(=O)Cn2nc(C)c3ccccc3c2=O)c(C)c1 | -0.44% (inactive) |
| CC(C)(C)n1c(=O)[nH]c2c(c1=O)CCC2 | -0.19% (inactive) |
| Cn1nc(-c2ccc(Cl)cc2)c2cc(C(=O)NCc3ccco3)sc21 | -2.11% (inactive) |
| C=CCn1c(N)c(S(=O)(=O)c2cccs2)c2nc3ccccc3nc21 | -0.33% (inactive) |
| N#CNC1=NCN(CCc2ccccc2)CN1 | -0.74% (inactive) |
| CCn1c(SCC(=O)Nc2nccs2)nnc1-c1ccncc1 | -0.84% (inactive) |
| Cc1ccc(Oc2ccc(N)cc2)cc1 | 61.2% (active) |
| Cn1c(Cc2csc(N)n2)nnc1SC/C=C/c1ccccc1 | 0.48% (inactive) |
| CC(=O)Cc1nsc(NC(=O)c2ccc(COc3ccc(C)cc3)o2)n1 | -1.31% (inactive) |
| CNC(=O)CSc1nnc(CCc2ccccc2)n1-c1ccccc1 | 0.04% (inactive) |
| O=C(CCCn1c(=O)[nH]c2cc(Cl)ccc2c1=O)NCCN1CCN(c2ccccc2)CC1 | -0.6% (inactive) |

| Compound | activation |
| --- | --- |
| CCOC(=O)CSc1nnc(-c2ccncc2)o1 | -4.83% (inactive) |
| CCc1c(C)nc(N2CCN(Cc3ccccc3)CC2)[nH]c1=O | -1.04% (inactive) |
| c1ccc(Nc2n[nH]nc2-c2ccccc2)cc1 | 0.42% (inactive) |
| COc1ccccc1N(CC(=O)N1CCCCC1)S(=O)(=O)c1ccccc1 | -2.64% (inactive) |
| Cc1cc(C)c(NC(=O)CS(=O)CC(=O)Nc2cccnc2)c(C)c1 (stereo unspecified) | 0.42% (inactive) |
| O=C(CSc1nnc(-c2ccco2)o1)NCC(=O)c1ccccc1 | 0.23% (inactive) |
| CC(C)(C)n1nc2c(c1NC(=O)c1ccc(S(=O)(=O)N3CCCC3)cc1)CS(=O)C2 (stereo unspecified) | -0.05% (inactive) |
| Cc1ccc(-n2nc3cc(Cl)c(NC(=O)c4ccco4)cc3n2)cc1 | 0.44% (inactive) |
| Cc1ccc(CNC(=O)C2CCCN(S(C)(=O)=O)C2)cc1 (stereo unspecified) | 0.44% (inactive) |
| COc1ccc(C)cc1NC(=O)CSc1nc(SC)ns1 | -0.56% (inactive) |
| COc1cccc(Oc2ccc(N)cc2)c1 | -1.26% (inactive) |
| CCOc1ccc2[nH]c(=O)c(C(c3nnnn3CCOC)N3CCOCC3)cc2c1 (stereo unspecified) | -1.3% (inactive) |
| CCOC(=O)Cc1csc(NC(=O)CSc2nc(C)cc(=O)[nH]2)n1 | -1.16% (inactive) |
| CCn1c(CNC(=O)c2ccc(OC)c(OC)c2)nnc1SCC(=O)Nc1ccccc1 | 1.92% (inactive) |
| CCCC(=O)Nc1nnc(CC(=O)OCC)s1 | -1.79% (inactive) |
| CN1C(=O)c2ccc(NC(=O)c3c(F)c(F)c(F)c(F)c3F)cc2C1=O | -1.19% (inactive) |
| Cc1csc(NC(=O)NC2(C(F)(F)F)Oc3ccccc3O2)n1 | 1.56% (inactive) |
| Cc1ccc2c(c1)NCC(C(=O)NC1CCC(C)CC1)O2 (stereo unspecified) | -2.41% (inactive) |
| CN(C)c1cc[n+](Cc2ccccc2)cc1 | 0.31% (inactive) |
| c1ccc2cc(OCCN3CCCC3)ccc2c1 | -1% (inactive) |
| Cc1noc(COc2ccccc2OCC(O)CNC(C)(C)C)n1 (stereo unspecified) | 2.09% (inactive) |
| CCCC(=O)Nc1ccccc1N1CCN(C(=O)c2ccccc2)CC1 | 0.59% (inactive) |
| O=C(COc1ccccc1)NCCc1nc2ccccc2[nH]1 | 2.44% (inactive) |
| COc1cccc(-n2c(Cc3cc(=O)[nH]c(=O)[nH]3)nnc2SCC(=O)Nc2ccccc2)c1 | -5.6% (inactive) |

| Compound | activation |
| --- | --- |
| Cc1noc(C)c1COC(=O)Cn1c(C)nc2ccccc21 | -2.62% (inactive) |
| CC(C)CCNC(=O)C(C)N(C(=O)Cn1nnc(-c2ccc(F)cc2)n1)C1CCCC1 (stereo unspecified) | 0.97% (inactive) |
| CCN1C(=O)C(C(=O)NC(C)c2ccccc2)C2CC1(C)Oc1ccccc12 (stereo unspecified) | -0.28% (inactive) |
| CCCNS(=O)(=O)c1ccc(CCC(=O)NCc2cccnc2)cc1 | 0.51% (inactive) |
| Cc1ccc(S(=O)(=O)C(C#N)c2nc3ccccc3nc2N2CCCC2)cc1C (stereo unspecified) | 1.05% (inactive) |
| O=C(O)c1ccc(F)c(S(=O)(=O)Nc2ccccc2)c1 | 1% (inactive) |
| CCOC(=O)C1(Cc2ccc(O)cc2)NC(c2ccccc2F)C2C(=O)N(C)C(=O)C21 (stereo unspecified) | -1.57% (inactive) |
| O=C(COc1ccc(S(=O)(=O)NCCc2ccccc2)cc1)N1CCCC1 | -3.17% (inactive) |
| Cn1c(C(=O)NCCCN2CCN(c3cccc(Cl)c3)CC2)cc2c(=O)n(C)c3ccccc3c21 | 36.5% (active) |
| Cc1nc(NC(=O)CCC(=O)O)sc1C(=O)N(C)C | -1.18% (inactive) |
| Cc1noc(NS(=O)(=O)c2ccc(N3CC(O)=C(c4ccccc4)C3=N)cc2)c1C | 147% (active) |
| O=C(Nc1cc(N2CCOCC2)ncn1)NC1(C(F)(F)F)Oc2ccc(Cl)cc2O1 (stereo unspecified) | -2.08% (inactive) |
| Cc1ccc2nc(NC3=NCN(CCc4ccccc4)CN3)nc(C)c2c1 | -1.7% (inactive) |
| Cc1cccc(N2CCN(C(c3ccccc3)c3nnnn3CC3CCCO3)CC2)c1C (stereo unspecified) | -0.4% (inactive) |
| Cn1c(C(=O)NCCN2CCc3ccccc3C2)cc2c(=O)[nH]c3ccccc3c21 | -1.75% (inactive) |
| COc1ccc(S(=O)(=O)N2CCC(C(=O)N3CCOCC3)CC2)cc1OC | -2.94% (inactive) |
| O=C(CSc1ncccn1)NC(=O)NCc1ccccc1 | -2.73% (inactive) |
| CCOc1ccc(C2C(C(=O)NC)=C(C)Nc3nc4ccccc4n32)cc1OC (stereo unspecified) | -2.74% (inactive) |
| CCC1CCCCN1C(=O)Nc1cccc(NC(=O)N2CCCCC2CC)c1 (stereo unspecified) | -2.03% (inactive) |
| CCOC(=O)C(C)Oc1cccc2c(=O)n(CC(=O)N3CCc4ccccc43)ccc12 (stereo unspecified) | -0.82% (inactive) |
| O=C(Nc1ccccc1N1CCN(c2ccccc2)CC1)c1cccc(F)c1 | 3.42% (inactive) |
| O=C(O)C1CCCN(S(=O)(=O)c2cccc3cccnc23)C1 (stereo unspecified) | -4.76% (inactive) |
| O=C(c1ccc(S(=O)(=O)N2CCOCC2)cc1)N1CCN(c2ccccc2)CC1 | -2.91% (inactive) |
| Cc1onc(-c2ccccc2)c1C(=O)Nc1ccccc1C#N | -0.43% (inactive) |

| Compound | activation |
| --- | --- |
| CC1CCN(C(=O)Cn2cc(C(=O)c3ccco3)c3ccccc32)CC1 | -0.71% (inactive) |
| COc1ccccc1N1CC(O)=C(c2nc3ccccc3s2)C1=N | -3.98% (inactive) |
| COc1cccc2c(C)c(C(=O)O)[nH]c12 | 1.98% (inactive) |
| CCc1ccccc1N(CC(=O)N1CCN(c2ccccc2F)CC1)S(C)(=O)=O | -1.54% (inactive) |
| COc1ccc(NC(=O)CN(C)S(=O)(=O)c2ccccc2)cc1OC | -0.21% (inactive) |
| CCCS(=O)(=O)Nc1c(C(=O)O)[nH]c2ccccc12 | -2.21% (inactive) |
| CCOc1ccc(NS(=O)(=O)c2ccc(OCC(=O)NCCCOC)cc2)cc1 | -1.21% (inactive) |
| CC(C)N1C(=O)C2C(C(=O)NC3CCCCC3)C3C=CC2(O3)C1C(=O)NC1CCCC1 (stereo unspecified) | -3.66% (inactive) |
| CC(=O)c1ccc(N2C(=NC(=O)C(C)C)SC3CS(=O)(=O)CC32)cc1 (stereo unspecified) | -1.94% (inactive) |
| Cc1cc(NC(=O)c2cnn3cccnc23)n(-c2ccccc2)n1 | 1.07% (inactive) |
| COc1cc2ccccc2cc1C(=O)Nc1ccc(S(=O)(=O)Nc2cc(C)on2)cc1 | 0.01% (inactive) |
| c1cnn(-c2cc(N3CCOCC3)ncn2)c1 | 42% (active) |
| CCOc1ccc(Cn2nnc(C(=O)Nc3ccc(OC)cc3OC)c2N)cc1 | 3.25% (inactive) |
| CCn1nnc(NC(=O)c2c(OC)cccc2OC)n1 | 0.51% (inactive) |
| COc1ccc(F)cc1S(=O)(=O)Nc1ccc2c(c1)OCO2 | -5.74% (inactive) |
| COc1cccc(OCC(O)CN2CCN(CCO)CC2)c1 (stereo unspecified) | 1% (inactive) |
| O=C(O)CCCC(=O)Nc1ccccc1-n1ccnc1 | -6.2% (inactive) |
| O=S(=O)(Nc1ccccn1)c1ccc(Oc2ccccc2)cc1 | 0.59% (inactive) |
| CCOC(=O)Cn1c(=O)oc2cc(S(=O)(=O)N(C)Cc3ccco3)ccc21 | -3.37% (inactive) |
| CCOC(=O)N1CCC(NC(=O)C(C)n2c3ccccc3c3cnn(C)c(=O)c32)CC1 (stereo unspecified) | -1.53% (inactive) |
| COc1ccc(C2C3=C(CC(C)(C)CC3=O)Oc3ncn4nc(-c5cccnc5)nc4c32)cc1OC (stereo unspecified) | -3.54% (inactive) |
| Fc1cnc(N2CCOCC2)nc1NCc1ccccc1 | -1.58% (inactive) |
| CCc1c(C)nc2cc(-c3cccs3)[nH]n2c1=O | -3.62% (inactive) |
| Cc1nc(N2CCCC2C(=O)O)c2oc3ccccc3c2n1 (stereo unspecified) | 0.22% (inactive) |
